Measurements taken from PubChem BioAssay (NCATS).
Records with an inconclusive call do not appear. Values without a mark were called inactive. Activity calls are given as the source filed them. The call rests on the fitted dose curve; in most records, active means well fitted curve in the direction sought with a large enough effect; inconclusive means small, poorly fitted or top-dose-only effect, or another doubt; inactive means no such curve, though single readings can be large; an effect the other way counts as inactive or inconclusive. *1 amine or outer side, *2 acyl side, *3 side chain or, on linkers, in order; H or OH if unused. Where a SMILES comes first, the peptide text is derived from it. Bridges are numbered along the chain shown (N, C = ends). [ ]: non-standard residue; d: D form. The star is where a group is joined. ξ: configuration not given here. X10 = NC1=NCCC(C(N[*:1])C(=O)[*:2])N1; ΔAla(3-NHCONH2) = NC(=O)NC=C(N)C(=O)O; ξβ3hOrn = NCCCC(N)CC(=O)*; Dap = NC[CH](N)C(=O)O

assay: Primary qHTS for inhibitors of nuclear receptor binding SET domain protein 2 (NSD2) in an isogenic RCH-ACV NSD2 p.E1099K mutant (9B) (AID 1645876); details: RCH-ACV NSD2 E1099K (9B) viability, CellTiter-Glo, 72 h; series mostly up to 44.9 µM; activity change, negative = viability loss: at the top concentration
Further: nearly all actives have a fitted effect of over 70% in size.
On the % scale 0 is the no-effect control and ±100 the full control effect.

| SMILES | activity change, negative = viability loss [%] | outcome |
| --- | --- | --- |
| COCCOCC(OC)OC | 9.51 | – |
| Nc1ncnc2nc[nH]c12 | -20.7 | – |
| O=C(O)[C@@H](O)[C@H](O)[C@H](O)[C@@H](O)C(=O)O | 8.42 | – |
| CCOC(=O)CN1CCCC1=O | 8.48 | – |
| NCCCC(N)CC(=O)NCC1NC(=O)C(CO)NC(=O)C(N)CNC(=O)C(C2CCN=C(N)N2)NC(=O)C(=CNC(N)=O)NC1=O (stereo not drawn) (H-[Dap]S[Dap](ξβ3hOrn)[ΔAla(3-NHCONH2)][X10]; lactam 1-C; configuration not given here) | – | inactive [at 0.588 µM] |
| CC(=O)N(CC(=O)N(C)C)c1ccccc1 | -11.8 | – |
| CCCCCC1Nc2cc(C(F)(F)F)c(S(N)(=O)=O)cc2S(=O)(=O)N1 (stereo unspecified) | -6.08 | – |

assay: Primary qHTS for inhibitors of nuclear receptor binding SET domain protein 2 (NSD2) in an RCH-ACV wild type WT cells (2C) (AID 1645877); details: RCH-ACV (leukaemia line) NSD2 WT (2C) viability, CellTiter-Glo, 72 h; series mostly up to 44.9 µM; activity change, negative = cell killing: at the top concentration; further: potency means the concentration at half of the fitted maximal effect

| SMILES | activity change, negative = cell killing [%] | Potency | outcome |
| --- | --- | --- | --- |
| CCOC(=O)c1ccc(OCCN2C[C@H](O)[C@@H](O)[C@H](O)[C@H]2CO)cc1 | -4.43 | – | – |
| Nc1ccc2cc3ccc(N)cc3nc2c1 | – | 1.68 µM (active) | – |
| CO[C@@]1(NC(=O)CSC[C@@H](N)C(=O)O)C(=O)N2C(C(=O)O)=C(CSc3nnnn3C)CS[C@@H]21 | – | – | inactive |
| CN(C)C(=O)CNC(=O)Cc1ccccc1 | 1.03 | – | – |
| NC(=O)NC1N=C([O][Al])NC1=O (stereo unspecified) | -0.0232 | – | – |
| O=C(NN1CCCC1)NS(=O)(=O)c1ccc(Cl)cc1 | – | – | inactive |
| CC(=O)N(CC(O)CO)c1c(I)c(C(=O)NCCO)c(I)c(C(=O)NCC(O)CO)c1I (stereo unspecified) | -3.18 | – | – |
| O=C(CCOCCOCCOCCOCCC(=O)Nc1c(I)cc(I)c(C(=O)O)c1I)Nc1c(I)cc(I)c(C(=O)O)c1I | 8.09 | – | – |
| C[C@H](N)C(=O)N[C@@H](C)C(=O)NC1[C@H]2CN(c3nc4c(cc3F)c(=O)c(C(=O)O)cn4-c3ccc(F)cc3F)C[C@@H]12 (stereo partly specified) | – | 6.68 µM (active) | – |
